Test [1] in a line: StAR promoter reporter inhibitors, counter-screen for LRH-1 inverse agonist project, cell-based, luminescence, high throughput (AID 651611; in the data active means inhibition above about 28%). The settings on record: StAR promoter luciferase reporter counterscreen, at 3.6 µM, active compounds read high. In general terms: A counterscreen serves to expose hits that act by an unwanted route or on another target.
The target of test [2] is Nuclear receptor subfamily 5 group A member 2 (Homo sapiens) (UniProt O00482). Put plainly: NR5A2 activity suppression in reporter cells – cell-based, luminescence, confirmation (AID 651613).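 Further: HEK293T cells co-transfected with LRH-1 and StAR promoter luciferase reporter; 0% = vehicle wells and 100% = parental cells lacking receptor.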 The settings on record: cell-based LRH-1 luciferase reporter, inverse agonism; at 3.6 µM; active compounds read high. Background: A reporter such as luciferase makes a cellular process visible.

Test [3] has as its target Steroidogenic factor 1 (Homo sapiens) (UniProt Q13285). Briefly: inverse agonism at SF1 nuclear receptor – cell-based, luminescence, high throughput, counter-screen for LRH-1 inverse agonist project (AID 651614; in the data active means inhibition above about 44%;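 further: cells cotransfected with StAR promoter reporter and SF1 expression vector; 0% = vehicle on cells with receptor and 100% = vehicle on cells lacking receptor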). Particulars: cell-based SF1 luciferase reporter, at 3.6 µM, active compounds read high.
The nature of test [4]: compounds suppressing VP16-driven luciferase signal – cell-based, luminescence, high throughput, counter-screen for LRH-1 inverse agonist project (AID 651615; in the data active means inhibition above about 33%). The settings on record: Gal4-VP16 luciferase reporter cells, at 3.6 µM, active compounds read high.

As usually defined, the inhibition is the drop in the measured response relative to a control, in per cent.

SMILES strings stand for the structures. Unmarked numbers belong to inactive results. The source made the active and inactive calls. Unless noted, no stated cut-off is given here; in the data, active means inhibition above about 42%; inactive means the rest.

Steroidogenic factor 1 (Homo sapiens), sequence (Q13285 whole entry, looked up, the tested form may be a part): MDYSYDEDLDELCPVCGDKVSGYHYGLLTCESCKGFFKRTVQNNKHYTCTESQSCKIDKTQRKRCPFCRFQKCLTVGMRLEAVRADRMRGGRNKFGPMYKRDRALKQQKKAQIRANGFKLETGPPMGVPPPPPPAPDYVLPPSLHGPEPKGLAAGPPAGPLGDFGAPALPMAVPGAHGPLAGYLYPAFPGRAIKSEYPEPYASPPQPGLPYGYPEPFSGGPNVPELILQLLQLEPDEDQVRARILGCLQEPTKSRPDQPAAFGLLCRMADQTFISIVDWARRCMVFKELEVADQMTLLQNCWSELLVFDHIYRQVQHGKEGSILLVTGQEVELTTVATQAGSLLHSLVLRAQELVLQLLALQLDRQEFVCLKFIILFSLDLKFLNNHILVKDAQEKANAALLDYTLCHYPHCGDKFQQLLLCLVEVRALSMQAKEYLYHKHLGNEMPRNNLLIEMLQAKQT
Nuclear receptor subfamily 5 group A member 2 (Homo sapiens), sequence (O00482 whole entry, looked up): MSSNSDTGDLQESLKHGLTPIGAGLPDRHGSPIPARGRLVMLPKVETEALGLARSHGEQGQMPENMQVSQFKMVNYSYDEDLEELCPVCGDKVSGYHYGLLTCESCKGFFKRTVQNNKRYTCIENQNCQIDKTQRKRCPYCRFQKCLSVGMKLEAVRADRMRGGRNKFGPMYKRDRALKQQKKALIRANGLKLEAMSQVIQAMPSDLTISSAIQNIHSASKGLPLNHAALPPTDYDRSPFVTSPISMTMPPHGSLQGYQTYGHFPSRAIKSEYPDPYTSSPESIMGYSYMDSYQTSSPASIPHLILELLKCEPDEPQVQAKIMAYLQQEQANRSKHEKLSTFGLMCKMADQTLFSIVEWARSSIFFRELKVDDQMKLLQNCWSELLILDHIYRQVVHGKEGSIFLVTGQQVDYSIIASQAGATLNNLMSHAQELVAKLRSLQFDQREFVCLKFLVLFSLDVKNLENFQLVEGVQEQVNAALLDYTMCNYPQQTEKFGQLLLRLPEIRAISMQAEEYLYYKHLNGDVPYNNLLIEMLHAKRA

On to `COCCn1c(C)cc(/C=C(\C#N)C(=O)OCC(=O)Nc2ccc(S(N)(=O)=O)cc2)c1C`, for which the inhibition in test [1] is 11.2%; in test [2] it was 52.6% (active); in test [3] it was 46.3% (active); in test [4], -8.79%.
`O=C(CCl)N1CCN(C(=O)C2COc3ccccc3O2)CC1` (stereo unspecified): the inhibition is 18.7% in test [1], 57.3% (active) in test [2], 57.3% (active) in test [3] and -13.5% in test [4].
`O=C(CN1C(=O)NC2(CCCCC2)C1=O)NCCc1c[nH]c2ccccc12`: the inhibition in test [1] is 10.1%; in test [2], 47.8% (active); in test [3], 56.5% (active); in test [4], 3.42%.
For the compound `COc1ccc(NC(=O)COc2cccc3c2CCN(C)C3=O)c(OC)c1`, the inhibition in test [1] was 20.5%; in test [2] it was 65.9% (active); in test [3] it was 61.6% (active); in test [4], -23.8%.
`COC(=O)c1ccc(NC(=O)CN2CCC(NC(=O)c3ccccc3F)CC2)cc1`: the inhibition was 23.6% in test [1], 52.3% (active) in test [2], 44.1% (active) in test [3] and -4.8% in test [4].
For `CC(C)NC(=O)N1Cc2cc(C(=O)NC3CCCCC3)nc(-c3cccc(-c4cccnc4)c3)c2[C@@H]1CCO`, the inhibition is 27.6% in test [1], 62.6% (active) in test [2], 62.5% (active) in test [3] and -0.48% in test [4].
On to `COc1ccc(-c2nnc(NC(=O)c3ccc([N+](=O)[O-])o3)o2)c(OC)c1`, for which the inhibition is 15.5% in test [1], 63.4% (active) in test [2], 57% (active) in test [3] and 10.2% in test [4].
In the case of `COc1ccc(OC)c(/C=N/N=C2\SCC(=O)N2Cc2ccco2)c1`, the inhibition was 10.7% in test [1], 57.4% (active) in test [2], 45.7% (active) in test [3] and 5.2% in test [4].
As to `O=C(Cc1c(Cl)cccc1Cl)Nc1ccncc1`, the inhibition in test [1] is 16.9%; in test [2], 53.1% (active); in test [3] it was 45.4% (active); in test [4] it was -10%.
Regarding `NC1=CC(=O)C(=O)c2ccccc21`, the inhibition is 29.2% (active) in test [1], 54.9% (active) in test [2], 47% (active) in test [3] and -6.09% in test [4].
For `COc1ccc(CCNC(=O)CSC2=Nc3ccccc3C3=NC(C(C)C)C(=O)N23)cc1OC` (stereo unspecified), the inhibition in test [1] was 21.5%; in test [2], 62.3% (active); in test [3] it was 53.1% (active); in test [4] it was 0.61%.
Regarding `COc1ccc(-c2oc(=O)c3cc(OC)c(OC)cc3c2C#CCCO)cc1`, the inhibition in test [1] is 33.4% (active); in test [2], 28.7%; in test [3], 29.1%; in test [4], -1.67%.
Consider `CCCc1cc(=O)oc2cc(OCC(=O)N3CCN(C(=O)C4COc5ccccc5O4)CC3)ccc12` (stereo unspecified), for which the inhibition in test [1] was 8.6%; in test [2], 63.4% (active); in test [3] it was 55.5% (active); in test [4], 3.04%.
With `CC(NC(=O)c1ccco1)C(c1cccs1)N1CCN(c2ccccc2F)CC1` (stereo unspecified), the inhibition was 3.57% in test [1], 49.3% (active) in test [2], 42.6% in test [3] and 13% in test [4].

For the origin of these results see PubChem BioAssay.
